BRCA1 expr up: qHTS Assay to Identify Small Molecule Activators of BRCA1 Expression | MCF7-BRCA1-FFLuc reporter, luminescence, 48 h; response scale: scaled: vehicle 0%, 10 µM genistein 100% | Potency, µM (series often up to 46.1 µM), for the others: at the top dose activation, actives largely listed as activators | 1.1% of 380,000 active; further: nearly all actives have a fitted effect of over 80% in size
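MCF7-BRCA1-FFLuc cells, 2000/well in phenol-red-free MEM, attached 2 h then treated 48 h at 37 C. Luciferase luminescence read 15 min after reagent; normalized to genistein maximum activation (10microM) and DMSO, concentration-response fitted.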
ERG-DNA inh: qHTS for Small Molecule Inhibitors of the ERG Ets/DNA interaction | Transcriptional regulator ERG (Homo sapiens), P11308 | fluorescence polarization, His-ERG Ets domain / labelled DNA | Potency, µM (top dose mostly 76.9 µM), inactives show top-dose FP activity, negative = inhibition, hits mostly inhibitors | 0.028% of 370,000 active; active means well fitted inhibition curve with a large enough effect in the polarisation, with a control signal flat; inconclusive means small, poorly fitted or top-dose-only effect, or effect the other way, or a change in a side signal; inactive means no such curve, though single readings can be large or run the other way; the % refers to the polarisation;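 further: polarization taken with two DNA probes labelled with fluorescein and Texas red; % of control where 0% means no effect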
Target sequence (P11308 whole entry, looked up, the tested form may be a part): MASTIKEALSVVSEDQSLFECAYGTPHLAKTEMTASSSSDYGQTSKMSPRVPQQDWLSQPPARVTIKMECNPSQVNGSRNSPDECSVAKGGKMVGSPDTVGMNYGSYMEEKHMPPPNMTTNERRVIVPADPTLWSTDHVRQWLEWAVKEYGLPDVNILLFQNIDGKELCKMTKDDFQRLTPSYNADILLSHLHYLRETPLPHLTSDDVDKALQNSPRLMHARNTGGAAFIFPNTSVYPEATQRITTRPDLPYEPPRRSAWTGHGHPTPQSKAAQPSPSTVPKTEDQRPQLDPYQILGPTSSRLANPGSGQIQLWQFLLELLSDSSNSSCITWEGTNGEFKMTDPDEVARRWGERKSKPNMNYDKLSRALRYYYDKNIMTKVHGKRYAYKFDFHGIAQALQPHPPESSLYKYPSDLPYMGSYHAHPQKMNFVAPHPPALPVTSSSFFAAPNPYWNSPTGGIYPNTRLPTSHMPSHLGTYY
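His-tagged ERG Ets domain (1 uM in the protein solution; 300mM KCl, 50mM Tris-HCl, 1mM EDTA, 1mM DTT, pH 7.5) received compound, then a probe mix of 5 nM fluorescein-DNA and 100nM Texas-615-DNA. Fluorescence polarization was read for both dyes.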
B2AR arrestin: qHTS assay of beta-arrestin-biased ligands of beta2-adrenergic receptor; Beta-2 adrenergic receptor (Homo sapiens), P07550; beta-arrestin recruitment to beta2AR, cell-based reporter; Potency, µM (series often up to 46.1 µM), inactives show at the top dose activation, most hits filed as activators; 0.02% of 330,000 active; AID 492947, 2010;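 further: 0% = DMSO controls and full agonism = EC100 isoproterenol or metaproterenol; nearly all actives have a fitted effect of over 65% in size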
Mito fusion act: qHTS Assay for Small Molecule Inhibitors of Mitochondrial Division or Activators of Mitochondrial Fusion | 0.23% of 320,000 active | S. cerevisiae fusion-defective mutant growth rescue, CellTiterGlo 48 h | Potency, µM (highest dose often 46.1 µM), for inactives: top-dose growth rescue (activation), actives largely listed as activators; further: % of control where 0% means no effect; nearly all actives have a fitted effect of over 45% in size
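Temperature-sensitive fusion-defective S. cerevisiae (e.g. fzo1-1, mgm1-5) were grown with compound in YPEG medium (3% ethanol, 3% glycerol) for 48 hours at 37C. Growth rescue was measured as viability by CellTiterGlo luminescence after 10 minutes at ambient.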
An asterisk follows results filed as active; u = inconclusive; x = no result shown; ! = a repeat was not active. Shown are actives, neighbours in structure and some others; about 1.2% of the full set was active somewhere. Unless noted, the call rests on the fitted dose curve; in most records, active means well fitted curve in the direction sought with a large enough effect; inconclusive means small, poorly fitted or top-dose-only effect, or another doubt; inactive means no such curve, though single readings can be large; an effect the other way counts as inactive or inconclusive. Potency means the concentration at half of the fitted maximal effect.

SMILES | BRCA1 expr up | ERG-DNA inh | B2AR arrestin | Mito fusion act
O=[N+]([O-])c1ccccc1CSc1nnc2ccccn12 | u | -2% | 0% | -2%
COc1ccc(Nc2ncc(C(=O)Nc3ccc(F)cc3F)c3ccccc23)cc1 | -2% | 6% | x | x
Clc1ccc(-c2csc(N3CCCCCC3)n2)cc1 | 0% | 12% | 0% | -11%
CC(C)(C)Cc1nnc(NC(=O)Cc2ccc([N+](=O)[O-])cc2)s1 | -27% | 4% | 3% | -8%
COc1ccccc1NS(=O)(=O)c1ccc2oc(SCc3ccc(F)cc3)nc2c1 | -60% | -4% | 6% | 3%
CN(C)c1ccc(NC(=O)c2ccc3nc[nH]c3c2)cc1 | 13µM* | 14% | 0% | 8%
COC(=O)C1C(=O)c2c([nH]c(C(=O)OC3CCCCC3)c2C)CC1C (stereo not drawn) | 5µM* | -3% | 0% | 1%
Nc1nc(SC2c3cccc4cccc(c34)C2NS(=O)(=O)c2ccccc2)n[nH]1 (stereo not drawn) | -22% | -4% | -1% | -15%
COC(=O)c1c(Oc2ccc(OC)cc2)nnc(-c2ccccc2)c1-c1ccccc1 | x | 8% | x | x
O=C(Nc1nccs1)c1ccc(COc2ccccc2)o1 | 5.6µM* | -14% | 0% | -1%
Cc1ccc(SCCN2CCC(C)CCC2=O)cc1 (stereo not drawn) | 8.9µM* | 5% | 0% | -1%
c1ccc2oc(SCc3nc4ccccc4s3)nc2c1 | u | -3% | x | -1%
CCc1ccc(NC(=O)CCS(=O)(=O)c2ccc3c(c2)n(C)c(=O)c(=O)n3C)cc1 | x | -2% | x | x
Cc1ccc(C)c(NC(=O)c2ccc3c(=O)n4c(nc3c2)CCC4)c1 | 4.5µM* | 9% | 0% | 2%
Cc1ccc(NC(=O)c2ccc3c(c2)NC(=O)c2ccccc2S3)c(Cl)c1 | x | 1% | x | x
Cc1ccc(N=Nc2c(C)[nH]n(C(N)=S)c2=O)cc1C | 49% | -2% | -1% | -2%
Cc1cc2nn(-c3ccccc3)nc2cc1NC(=O)COc1ccc(Cl)cc1 | x | 0% | x | x
COc1ccc(Br)cc1CNC(=O)c1cnc2sc(N3CCCC3)nn2c1=O | x | 5% | x | x
C[S+](C)CC(=O)c1ccc2ccccc2c1 | -2% | x | x | x
Clc1ccc(C(Cn2ccnc2)OCc2c(Cl)cccc2Cl)c(Cl)c1 (stereo not drawn) | -30% | 3% | 0% | 6.3µM*
O=c1[nH]cccc1-c1nc2ccccc2[nH]1 | 8.9µM* | -10% | 0% | -1%
O=C1C(Cc2ccccc2)Nc2ncnc(N3CCN(c4ccccc4)CC3)c2N1Cc1ccccc1 (stereo not drawn) | -8% | 13% | 0% | 14%
Clc1ccccc1CSc1cc2c(nn1)-c1ccccc1CC2 | 4µM* | 1% | 0% | 4%
CCCCOc1ccc(C(=O)N2CCCCCC2)cc1 | 99% | -1% | 0% | 5%
Cc1ccccc1N1C(=O)c2ccccc2N2C(=O)c3ccccc3C12 (stereo not drawn) | -26% | -6% | 0% | 14µM*
SMILES | BRCA1 expr up | ERG-DNA inh | B2AR arrestin | Mito fusion act
Cc1ccc(S/C(=N/S(=O)(=O)c2ccc(Cl)cc2)c2ccccc2)cc1 | 2% | x | x | x
Cc1ccc(S(=O)(=O)NC2c3cccc4cccc(c34)C2Sc2ncccn2)cc1 (stereo not drawn) | -52% | 0% | 0% | 14µM*
S=c1[nH]c2cc(-c3ccccc3)ccc2o1 | 52% | 2% | u | 16µM*
O=C(Nc1ccc2c(c1)OCO2)Nc1ccc(F)cc1F | 3.2µM* | 16% | 5% | -1%
Cn1ccsc1=NC(=O)c1cccc(OC(F)F)c1 | 8.9µM* | -6% | 0% | 13%
COCCn1c(C)cc(C(=O)COC(=O)c2ccccc2Br)c1C | -32% | -6% | 0% | -4%
COC1CCN(C(=O)c2cc(COc3cc(C)ccc3C)on2)CC1 | 64% | x | x | x
Cc1cc(C(=O)COC(=O)c2ccc(O)cc2)c(C)n1CC(F)(F)F | 7.9µM* | -8% | -1% | 11%
CC(=O)O[C@]1(C(C)=O)CC[C@H]2[C@@H]3C[C@H](C)C4=CC(=O)CC[C@]4(C)[C@H]3CC[C@@]21C | -3% | 25µM*! | -1% | 10%
CCOc1ccc(-c2cn3ccccc3n2)cc1[N+](=O)[O-] | 4µM* | -2% | -1% | -1%
Cc1ccc(OCc2nc(-c3ccc(Cl)cc3)n[nH]2)cc1 | 77% | 1% | 0% | u
O=C(Nc1ccc(CN2CCOCC2)cc1)c1ccc(Cl)cc1 | 13µM* | -9% | 0% | 5%
COc1ccc(C(=O)NC(=S)NC(C)(C)C)cc1Br | 11µM* | 0% | -2% | 2%
CC1CCC(Nc2nc3c(-c4cccc(C(F)(F)F)c4)nnn3c3ccccc23)CC1 (stereo not drawn) | 5% | -3% | x | x
Cc1ccc(NC(=O)Nc2ccc3c(c2)CCC3)cc1 | 4µM* | 4% | 0% | -1%
COc1ccc(N=c2nc(-c3ccccc3)n(-c3ccc(C)cc3)s2)cc1 | -60% | x | x | x
CN1/C(=C\C(=O)Nc2ccc(F)cc2)C(C)(C)c2ccccc21 | -13% | -13% | 0% | 10µM*
O=c1c2ccccc2nnn1-c1ccccc1 | 25% | -2% | x | x
CCCCNC(=O)CSc1nc2nc(C)c(Cc3ccccc3C)c(C)n2n1 | x | 0% | x | x
c1ccc(CCSc2ncnc3nc[nH]c23)cc1 | 3.2µM* | 4% | -1% | 18µM*
CCN(CC)CC(=O)Nc1scc2c1c(=O)oc1ccccc12 | 11µM* | 3% | -1% | 8%
COc1ccc(Cl)cc1NC(=O)c1cc(-c2ccccc2O)n[nH]1 | -66% | 11% | 7% | 6.3µM*
O=C(c1ccccc1)c1ccc2c(c1)OCCOCCOCCO2 | 40% | -14% | 0% | 3%
COc1ccc2c(c1)CC/C(=C\C=C\c1ccccc1OC)C2=O | 11µM* | -4% | 0% | 25%
Cc1ccccc1NC(=O)c1cc2c(-c3ccccc3)nn(-c3ccccc3)c2s1 | -2% | -3% | x | x
SMILES | BRCA1 expr up | ERG-DNA inh | B2AR arrestin | Mito fusion act
CN(C)/C=N/C(=S)Nc1ccc(Cl)cc1 | u | -1% | 0% | -4%
N#C/C(=C/c1ccc(N2CCCCC2)cc1)c1cccc(F)c1 | 7.9µM* | 35% | 0% | -2%
CCC(=O)CCC(=O)c1ccc2ccccc2c1 | 7.1µM* | 13% | -2% | -8%
COCCn1c(C)cc(C(=O)COC(=O)Cc2n[nH]c(=O)c3ccccc23)c1C | 8.9µM* | -8% | -1% | 16%
Cc1ccc(NC(=O)CCCC2CCCCC2)c(O)c1 | 13µM* | -3% | 0% | -4%
CCCOC(=O)c1ccc(NC(=O)c2cnccn2)cc1 | 10µM* | 6% | 0% | -1%
COc1cccc2sc3cc(NCCCN4CCOCC4)ccc3c(=O)c12 | 10µM* | 0% | 0% | x
COc1cccc(NC(=O)NCc2ccccc2Cl)c1 | 13µM* | -2% | x | x
CCSc1nn2c(=O)c3ccccc3nc2s1 | 2.5µM* | -3% | 0% | 2%

From PubChem
